Screening data from PubChem.
Hits are enriched below; roughly 7.4% of the tested compounds scored in any of these assays.
p53 reactivator: re-activators of mutant p53 | H1299 p53-A138V BP100-luciferase reporter, luminescence, 24 h | Potency, µM (titrated, usually from 92.2 µM), usual class: activators | hit rate 0.063% among 320,000; also: nearly all actives have a fitted effect of over 45% in size
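H1299 (p53-null), stable ts p53-A138V + BP100-Luc; 1000 cells/well, Opti-MEM/10% FBS; cpd 4 pt, 1:5; 24 h, 37 deg C, 5% CO2; detection reagent 10 min RT; luminescence.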
NPC1 promoter act: activates the NPC1 promoter | AID 485313 | Potency, µM (series often up to 9.22 µM), hits mostly activators | hit rate 2.4% among 320,000 | Huh7 NPC1 promoter luciferase reporter, 24 h; also: nearly all actives have a fitted effect of over 60% in size
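Luminescence from an NPC1 promoter-driven luciferase reporter in stably transfected Huh7 cells was measured after 24 h compound treatment at 37 °C, followed by 10 min ambient incubation with luciferase detection reagent.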
ELG1 genotoxic: induces genotoxicity in HEK293T cells with luciferase-tagged ELG1; hit rate 1.3% among 330,000; Potency, µM (series often up to 46 µM), most hits filed as activators; HEK293T ELG1-luciferase reporter, luminescence, 16 h; also: nearly all actives have a fitted effect of over 60% in size
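16 hr compound incubation (37 °C, 5% CO2) of HEK293T cells carrying luciferase-tagged ELG1; luciferase then measured by ONE-Glo luminescence after 30 min at RT.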
Rab9 promoter act: activators of Rab9 promoter; Huh7 Rab9 promoter-luciferase reporter, luminescence, 24 h; Potency, µM (doses to about 9.22 µM), actives largely listed as activators; hit rate 2.8% among 320,000; also: nearly all actives have a fitted effect of over 60% in size
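Stable Rab9-luc Huh7, 1500 cells/well, 2 h settle; cmpd in DMSO, 24 h, 37 °C/5% CO2; luciferase reagent 10 min RT; luminescence.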
FLuc counter: inhibits or activates purified firefly luciferase, miR-21 counter-screen. hit rate 6.9% among 360,000. Potency, µM (titrated, usually from 57.5 µM), hits mostly inhibitors. purified FLuc, Km substrates, luminescence inhibition. P08659; also: nearly all actives have a fitted effect of over 55% in size
Target sequence (P08659 whole entry, looked up): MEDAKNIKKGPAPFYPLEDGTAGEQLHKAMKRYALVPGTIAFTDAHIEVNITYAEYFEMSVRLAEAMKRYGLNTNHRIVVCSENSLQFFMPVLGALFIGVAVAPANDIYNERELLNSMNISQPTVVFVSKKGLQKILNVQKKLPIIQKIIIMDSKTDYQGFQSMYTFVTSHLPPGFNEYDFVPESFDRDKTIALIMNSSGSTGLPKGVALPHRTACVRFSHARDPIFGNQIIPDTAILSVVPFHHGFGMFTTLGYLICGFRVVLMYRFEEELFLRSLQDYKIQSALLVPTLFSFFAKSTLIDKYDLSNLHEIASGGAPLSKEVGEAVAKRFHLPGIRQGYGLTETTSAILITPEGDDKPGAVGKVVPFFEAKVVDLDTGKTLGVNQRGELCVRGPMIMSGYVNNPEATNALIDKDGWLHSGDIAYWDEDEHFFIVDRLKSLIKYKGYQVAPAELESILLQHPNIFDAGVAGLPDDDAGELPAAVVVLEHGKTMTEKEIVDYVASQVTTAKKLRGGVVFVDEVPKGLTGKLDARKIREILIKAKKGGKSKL
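Purified P. pyralis luciferase, 10 nM final, with Km-level 10 uM D-luciferin and 10 uM ATP in 50 mM Tris acetate pH 7.5, 10 mM Mg acetate, 0.01% Tween-20, 0.05% BSA; 6-point qHTS titration about 60 µM downward; luminescence read.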
SMN2 splice enh: SMN2 splice variant enhancement. HEK293 SMN2-luciferase splicing reporter, luminescence, 30-36 h. Potency, µM (top dose mostly 46.1 µM), actives largely listed as activators. hit rate 2.8% among 210,000; also: nearly all actives have a fitted effect of over 55% in size
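HEK293 cells carry an SMN2 minigene-luciferase reporter in which exon 7 inclusion puts luciferase in frame. Cells were seeded at 2000 cells/well, attached for 10-12 hours, then exposed to compounds for 30-36 hours at 37C before ONE-Glo luminescence.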
Numbers stand for hits; 0 = inactive; ? = inconclusive; - = no result given; [ ] = remark or other dose. Calls follow the shape of the dose curve; as a rule, active = well fitted curve in the direction sought with a large enough effect; inconclusive = small, poorly fitted or top-dose-only effect, or another doubt; inactive = no such curve, though single readings can be large; an effect the other way counts as inactive or inconclusive.

SMILES	p53 reactivator	NPC1 promoter act	ELG1 genotoxic	Rab9 promoter act	FLuc counter	SMN2 splice enh
Cc1[nH]n(-c2ccccc2)c(=O)c1/C=N\NC(=O)C1COc2ccccc2O1 (stereo not given)	?	?	?	?	1.9µM	0
Cc1ccc(C23CC4CC(CC(C(N)=O)(C4)C2)C3)cc1	0	0	0	0	0	-
O=C(Nc1cccn(Cc2cccc(F)c2)c1=O)NC1CCCCC1	0	0	0	0	?	0
Cc1sc(NC(=O)c2sc3nc4c(C)cccc4cc3c2N)c(C#N)c1C	0	0	?	?	0.536µM	0
Cc1ccc(Nc2nc3ccccc3o2)cc1F	0	?	5.8µM	1.6µM	6µM	?
CC(C)C[C@@H](CC(=O)N[C@H](CC(=O)N[C@@H]1CCNC[C@H]1C(=O)N[C@H](CC(=O)N[C@@H](CCC(=O)O)CC(=O)O)Cc1ccccc1)C(C)C)NC(=O)[C@@H]1CCCC[C@H]1N	-	-	-	-	-	0
COc1ccc(NC(=O)COc2ccccc2)c(OC)c1	?	?	18µM	?	19µM	0
CSc1nnc2c(n1)c(C)nn2-c1cccc(C)c1	?	0	0	0	13µM	0
CN(C)c1ccc(/C=N\NC(=O)c2csnn2)cc1	0	0.89µM	?	0.63µM	3.8µM	16µM
COc1ccccc1Nc1nc(-c2ccccc2)c(CC(=O)O)s1	-	-	-	-	17µM	0
Cc1ccc(NC(=O)C2CCCN2S(=O)(=O)c2cccc3nsnc23)c(Br)c1 (stereo not given)	-	-	-	-	0	0
Cc1ccc(S(=O)(=O)NCCSc2nnnn2-c2ccc(Cl)c(C(=O)O)c2)cc1	-	-	-	-	0	0
Cc1ccccc1NC(=O)Cc1nc(COC(=O)CC(C)c2ccccc2)cs1 (stereo not given)	0	0	0	?	0	-
O=C(NCc1ccccn1)c1cc(-c2ccccc2)on1	?	0	?	?	?	?
O=C(Nc1ccccc1F)Nc1ccccc1F	0	?	0	2.51µM	15.1µM	12.6µM
CC(=O)c1cccc(NC(=O)CC2SC(N3CCCCC3)=NC2=O)c1 (stereo not given)	0	0	0	0	0	0
Cn1nccc1C(=O)c1ccc(Cl)cc1	0	0	0	0	0	0
O=C(N/N=C/c1cccnc1)c1ccc([N+](=O)[O-])cc1	0	0	0	0	15µM	0
COc1ccc(CC2S/C(=N/N=C/c3ccc(O)cc3)NC2=O)cc1 (stereo not given)	0	0	?	?	0.43µM	0
Cc1ccc(-n2cc(CNC(C)Cn3cncn3)c(-c3ccc(F)cc3)n2)cc1 (stereo not given)	0	0	0	0	16.9µM	0
COc1ccccc1/C=C/c1nc(C#N)c(NC2CCCCC2)o1	-	-	-	-	?	0
COC(=O)c1sc2cccc(F)c2c1S(=O)(=O)Nc1cc(OC)cc(OC)c1	-	-	-	-	0	-
COc1ccc(CN(C(=O)c2cc3ccccc3oc2=O)C2CCCC2)cc1	0	0	0	0	0	0
O=C(CCS(=O)(=O)c1ccc(Br)cc1)N1CCN(c2ccccc2)CC1	0	0	0	0	0	0
CCn1c(SCC(=O)N/N=C/c2ccc(OC)c(OC)c2)nc2ccccc21	0	0	0	0	17µM	0
SMILES	p53 reactivator	NPC1 promoter act	ELG1 genotoxic	Rab9 promoter act	FLuc counter	SMN2 splice enh
Cc1nc2cc(CO)ccc2s1	0	0	0	0	0	0
O=C(NCc1ccc(Cl)cc1)c1cnc2sc(N3CCCC3)nn2c1=O	-	-	-	-	0	-
Cc1ccc(NC(=O)c2cc3ccccn3n2)cc1F	-	-	-	-	2.39µM	-
CC1(C)CC(=O)c2sc(NC(=O)C(C)(C)C)nc2C1	0	?	?	2.8µM	?	-
COc1cccc(/C=N/NC(=O)COc2cccc3cccnc23)c1O	0	0	0	0	12µM	0
COc1ccc(C2NC(=O)CS2)cc1 (stereo not given)	0	0	0	0	0	0
Cc1cc(C)c2c(N)c(C(=O)Nc3ncc(C)s3)sc2n1	0	0	?	?	0.095µM	0
CCN(CC(=O)NCc1ccc(Cl)cc1)C(=O)Cc1ccccc1[N+](=O)[O-]	?	2.51µM	?	3.55µM	?	-
CCn1c(SCC(=O)Nc2ccc3c(c2)OCCO3)nnc1-c1ccco1	0	0	0	0	15.1µM	0
CSCCC(NC(=O)c1ccccc1)C(=O)N1CCN(C(C)=O)CC1 (stereo not given)	0	0	0	0	0	-
COc1ccc2c(c1)C(=O)[C@@H](OC(=O)Nc1ccc(C)c(Br)c1)[C@H](c1ccc(OC)c(Br)c1)O2	-	-	-	-	-	0
CC(=O)Oc1ccc(/C=C2/Oc3ccccc3C2=O)cc1	0	0	?	0	3.79µM	-
CC(=O)Oc1cccc(/C=C2\C=C(c3ccc(C)cc3)OC2=O)c1	0	0	0	0	2.7µM	0
CSc1nncc(/C(C)=N\Nc2cccc(C)c2)n1	0	0	0	0	0	0
COc1ccc(Br)cc1CNCc1c(C(=O)O)c(C)n(Cc2ccccc2C)c1C	-	-	-	-	?	0
O=C(N/N=C/c1ccc(F)cc1)c1cc(-c2ccc3c(c2)OCO3)n[nH]1	0	0	0	0	0	-
O=C(COC(=O)c1cc(-c2ccccc2)nc2ccccc12)c1ccc(Br)cc1	-	-	-	-	0	0
COc1ccc2c(c1OC)C(=O)N1N=C(c3ccc(Br)cc3)CC21 (stereo not given)	0	0	0	0	24µM	0
O=C(N/N=C/c1ccc(Br)s1)c1c[nH]c2ccccc12	0	3.5µM	0	2.8µM	21µM	8.9µM
CCOC(=O)c1c(C)[nH]c(C(=O)Nc2ccc(C)c(Cl)c2)c1C	?	2µM	?	3.98µM	2.39µM	11.2µM
CCOC(=O)C1CCCN(C(=O)c2cc(-c3ccccc3)on2)C1 (stereo not given)	0	?	?	4µM	0	22µM
CC(C)C[C@@H](CC(=O)N[C@H](CC(=O)N[C@@H]1CCNC[C@H]1C(=O)N[C@H](CC(=O)N[C@@H](CCC(=O)O)CC(=O)O)CC(C)C)C(C)C)NC(=O)[C@@H]1CNCC[C@H]1N	-	-	-	-	-	0
Cc1cc(C(=O)COC(=O)C2COc3ccccc3O2)c(C)n1CC1CCCO1 (stereo not given)	0	0	0	0	4.78µM	0
Clc1ccc(OCc2nnc(-c3ccccc3Br)o2)cc1	0	0	0	0	?	0
COC(=O)c1sc2cccc(F)c2c1S(=O)(=O)NCc1ccccc1Cl	-	-	-	-	0	-
SMILES	p53 reactivator	NPC1 promoter act	ELG1 genotoxic	Rab9 promoter act	FLuc counter	SMN2 splice enh
N/C(=N\OC(=O)CSc1ccccc1)c1ccc([N+](=O)[O-])cc1	?	0	?	0	19µM	?
C#Cc1cccc(NC(=O)c2ccc(Cl)cc2Cl)c1	?	1.8µM	16µM	1.1µM	2.7µM	-
CCOC(=O)c1cn[nH]c1NC(=S)Nc1ccc(OC)cc1	0	0.282µM	?	0.316µM	0.19µM	-
COc1ccccc1C(=O)Nc1cc2c(cc1C(=O)O)OCCCO2	0	0	0	0	0	-
c1ccc(Nc2nc(-c3ccccn3)cs2)cc1	-	-	-	-	3.8µM	13µM
CC(OC(=O)c1ccc2c(c1)OCCO2)C(=O)c1ccccc1 (stereo not given)	?	0.71µM	?	0.5µM	0.85µM	-
Cc1nc(N)sc1C(=O)N/N=C/c1ccc([N+](=O)[O-])cc1	0	?	0	0	0	-
Cc1ccc(-n2nnnc2SCC(=O)NC2CCS(=O)(=O)C2)c(C)c1 (stereo not given)	0	0	0	0	0	-
